Screens: PubChem, several laboratories
In the library only some 0.44% were active in any assay of this set; here they are far more common.
GASC-1 inh = inhibitors of human GASC-1 (JMJD2C) demethylase | Q9H3R0 | GST-JMJD2C(1-420) H3K9me3 demethylation, DELFIA europium | inhibition, % at 2.35 µM | hit rate 0.069% among 330,000 | AID 2099;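 active = more than half of a compound's replicate wells show inhibition beyond 50%, single wells judged on their own value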;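 note: signal counts dimethyl H3K9 product captured on neutravidin plate; 0% = median of DMSO wells and 100% = 0.3 times that DMSO median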
ABCB6 inh 2 = inhibitors of human ABC transporter ABCB6. K562-ABCB6 porphyrin accumulation, flow cytometry, 1 h; stronger effect = lower value. fluorescence ratio to DMSO, % at 10 µM. hit rate 0.19% among 360,000. AID 602162;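 active = fluorescence ratio to DMSO below 75%, the collection mean minus 3 SD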;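 note: signal is porphyrin accumulated inside mitochondria; 100% equals median channel fluorescence of DMSO control wells; lower ratio means ABCB6 inhibition with less porphyrin fluorescence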
PolyA inhibitor = blocks polyadenylation in yeast reporter cells; S. cerevisiae SKY197-pL101 polyadenylation reporter, beta-gal luminescence; efflux-impaired pdr1/pdr3 knockout yeast; score 100 = 6 SD above DMSO; activity score, % at 12 µM; hit rate 0.02% among 300,000; AID 1875;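 active = lowest replicate activity score at least 50, where 100 means six control SD above control mean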;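 note: yeast exposed to compound for 9 h at 30 °C; higher score means more reporter readthrough which indicates perturbed polyadenylation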
VLA-4 inh = inhibition in a human VLA-4 binding assay | P13612 | VLA-4 expressing cells, ligand binding flow cytometry | inhibition, % (about 7 µM as worked out from the volumes in the protocol) | hit rate 0.2% among 330,000 | AID 2557; in the data active = inhibition above about 50%
Target sequence (P13612 whole entry, looked up): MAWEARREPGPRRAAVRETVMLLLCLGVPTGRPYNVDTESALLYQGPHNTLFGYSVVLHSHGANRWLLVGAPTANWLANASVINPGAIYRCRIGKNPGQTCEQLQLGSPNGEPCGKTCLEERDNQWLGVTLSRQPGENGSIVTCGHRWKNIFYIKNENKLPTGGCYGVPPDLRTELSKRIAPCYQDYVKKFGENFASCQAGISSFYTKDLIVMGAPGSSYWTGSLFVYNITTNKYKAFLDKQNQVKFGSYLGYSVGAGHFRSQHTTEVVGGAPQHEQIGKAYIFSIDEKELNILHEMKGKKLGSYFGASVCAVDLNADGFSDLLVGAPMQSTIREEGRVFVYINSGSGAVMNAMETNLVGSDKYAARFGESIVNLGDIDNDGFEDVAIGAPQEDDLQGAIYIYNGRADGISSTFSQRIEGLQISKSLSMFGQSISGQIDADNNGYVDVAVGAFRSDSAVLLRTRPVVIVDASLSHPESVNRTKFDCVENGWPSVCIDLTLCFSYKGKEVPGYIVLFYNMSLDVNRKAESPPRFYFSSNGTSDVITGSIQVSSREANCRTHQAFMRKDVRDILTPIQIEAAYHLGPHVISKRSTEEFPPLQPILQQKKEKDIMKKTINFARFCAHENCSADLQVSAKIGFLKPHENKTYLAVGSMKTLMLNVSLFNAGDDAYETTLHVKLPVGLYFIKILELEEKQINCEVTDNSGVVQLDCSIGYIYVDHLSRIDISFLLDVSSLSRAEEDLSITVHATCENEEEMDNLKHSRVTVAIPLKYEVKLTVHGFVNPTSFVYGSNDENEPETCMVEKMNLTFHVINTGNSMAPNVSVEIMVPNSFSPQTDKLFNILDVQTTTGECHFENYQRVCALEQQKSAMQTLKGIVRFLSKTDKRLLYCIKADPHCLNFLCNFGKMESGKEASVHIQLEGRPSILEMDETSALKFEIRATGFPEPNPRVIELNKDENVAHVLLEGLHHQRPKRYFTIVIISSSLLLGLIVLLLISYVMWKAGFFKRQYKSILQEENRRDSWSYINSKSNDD
An asterisk follows results filed as active; ? = inconclusive; / = not tested or not shown.

SMILES | GASC-1 inh | ABCB6 inh 2 | PolyA inhibitor | VLA-4 inh
Cc1ccc(NC(=O)/C(=C/c2cccc([N+](=O)[O-])c2)NC(=O)C2CCCCC2)cc1 | 3.2 | 72.0* | 32.4 | 15.9
OC1(c2cccc(F)c2)CCN(Cc2ccncc2)CC1 | 68.7* | 91.0 | -11.4 | -5.7
O=S(=O)(/C=C/c1ccccc1)N1CCN(c2cccc(Cl)c2)CC1 | 7.0 | 69.0* | -4.9 | 0.7
Cn1cccc1CC(=O)N/N=C\c1c2ccccc2cc2ccccc12 | -3.8 | 73.0* | -25.0 | 8.5
Cc1ccsc1C(=O)OCc1nc2ccccc2c(=O)[nH]1 | 103.0* | 103.0 | / | -1.5
COc1ccccc1N1CCN(S(=O)(=O)c2ccc3nc(-c4ccccc4)[nH]c3c2)CC1 | -1.4 | 101.0 | ? | -2.4
COc1ccc(OC)c(Nc2nc(NCCO)c3ccccc3n2)c1 | -1.6 | 95.0 | 67.0* | 7.2
CCS(=O)(=O)c1ncc(Cl)c(C(=O)Nc2ccc(S(=O)(=O)N3CCCC(C)C3)cc2)n1 (stereo not drawn) | 3.3 | 29.0* | -19.0 | 22.4
CCc1ccc(C2(O)CC(C(F)(F)F)=NN2C(=O)Cc2ccc([N+](=O)[O-])cc2)cc1 (stereo not drawn) | -8.0 | 98.0 | 2.1 | 6.4
Cc1[nH][nH]c(=O)c1C(c1c(C)[nH][nH]c1=O)c1cn(Cc2cccc3ccccc23)c2ccccc12 | 68.1* | 106.0 | / | -5.8
COCCNC(=S)N/N=C(\C)c1cc2ccccc2o1 | 5.3 | 70.0* | 8.3 | -0.2
COc1ccc2cc(Br)ccc2c1CC(=O)NCCCN1CCOCC1 | 56.6* | 95.0 | 17.5 | 9.6
O=C1NC(=S)N(C(=O)c2ccc(F)cc2)/C1=C/c1cccnc1 | -10.2 | 15.0* | -8.7 | 1.4
O=C(O)CCC(=O)NNc1ncnc2ccccc12 | -17.6 | 100.0 | 8.6 | 49.6*
COc1ccc2c(c1OC)C(=O)N(c1ccc(C)c(C)c1)C2=O | 4.3 | 99.0 | 3.1 | -4.6
Cc1cc(O)c(-c2cc(C(=O)NCc3ccc4c(c3)OCO4)[nH]n2)cc1C | -12.5 | 59.0* | 6.5 | -0.1
N#Cc1ccccc1NC(=O)c1ccc2c(Cl)c3c(nc2c1)CCCC3 | 7.8 | 94.0 | -2.0 | 27.6
COCc1cc(C)nc(SCC(=O)NC2CCCCC2C)c1C#N (stereo not drawn) | -0.9 | 96.0 | 11.6 | 8.0
Nc1cccc(CCc2nc3cc4ccccc4cc3[nH]2)c1 | -16.2 | 98.0 | 4.3 | 15.5
COc1cccc(CNC(=O)N[C@@H](CC(C)C)C(=O)O)c1 | 48.0 | 63.0* | -1.8 | 17.3
CCN(C[C@H]1N[C@@](Cc2ccccc2)(C(=O)OC)[C@H]2C(=O)N(Cc3ccccc3)C(=O)[C@@H]12)S(=O)(=O)c1ccc(C)cc1 | / | 98.0 | / | 15.2
CCOC(=O)C1CCN(S(=O)(=O)c2ccc(Cl)cc2OC)CC1 | -1.6 | 98.0 | -9.4 | 4.3
CCN(C[C@H]1N[C@@](Cc2ccccc2)(C(=O)OC)[C@H]2C(=O)N(Cc3ccccc3)C(=O)[C@@H]12)S(=O)(=O)c1ccccc1 | 60.6* | 95.0 | / | -10.0
O=C(O)c1cc(O)c2c(c1)[C@@H]([C@H]1c3cc(C(=O)O)cc(O)c3C(=O)c3c(O[C@@H]4O[C@H](CO)[C@@H](O)[C@H](O)[C@H]4O)cccc31)c1cccc(OC3O[C@H](CO)[C@@H](O)[C@H](O)[C@H]3O)c1C2=O (stereo partly drawn) | -49.3 | 109.0 | -6.7 | 57.1*
CSc1ccc(CCNC(=O)CCc2nnc3ccc(N4CCCCC4)nn23)cc1 | -16.4 | 96.0 | -10.8 | 42.1
SMILES | GASC-1 inh | ABCB6 inh 2 | PolyA inhibitor | VLA-4 inh
CC(C)CCN(C(=O)C1=COCCO1)c1c(N)n(Cc2ccccc2)c(=O)[nH]c1=O | 74.9* | 98.0 | 3.1 | 6.1
NCCCCCC(=O)Nc1ccncc1 | 0.2 | 97.0 | 0.7 | 1.3
O=C(NCc1ccc2c(c1)OCO2)c1nc(S(=O)(=O)Cc2ccccc2)ncc1Cl | -15.4 | 53.0* | -12.1 | -16.5
Cc1c(C)n(CCc2c[nH]c3ccccc23)ccc1=O | 5.4 | 100.0 | -0.5 | 4.1
O=C(Nc1nccs1)c1ccc(S(=O)(=O)N2CCCCC2)cc1 | 8.3 | 94.0 | -11.6 | 31.8
COc1ccc2c(c1)CC(C1(O)C(=O)N(C)c3ccccc31)C2=O (stereo not drawn) | 50.6* | 98.0 | 5.3 | 5.5
COCCCN(C(C)=O)c1nc(-c2ccc(OC)cc2)cs1 | 13.4 | 72.0* | -10.3 | 3.8
Cc1ccc(NC(=O)OCc2cccs2)cc1 | 32.0 | / | -1.3 | 56.7*
O=C(/C=C/c1ccc(Cl)cc1)c1cccnc1 | / | 104.0 | -26.1 | 14.2
CC(=O)c1ccc(NC(=O)/C(=C\c2ccc(F)cc2)NC(=O)c2ccco2)cc1 | 1.0 | 74.0* | -14.0 | -3.6
O=C(c1ccccc1Cl)N1CCC(c2nc3c(nnn3Cc3ccco3)c(=O)[nH]2)CC1 | 6.9 | 92.0 | 10.4 | 33.0
O=C(NNC(=O)C1CCN(S(=O)(=O)c2ccccc2)CC1)c1ccccc1O | 94.0* | 100.0 | -13.4 | -4.4
c1csc(CNc2ncnc3nc[nH]c23)c1 | 1.4 | 101.0 | 7.1 | -9.2
COc1cc2c(cc1OC)CN(C(=O)CSc1n[nH]c(N)n1)CC2 | 54.4* | 114.0 | -8.3 | 8.0
CC(=O)Nc1ccc(NS(=O)(=O)c2cc([N+](=O)[O-])ccc2C)cc1 | -8.5 | 102.0 | 3.4 | 55.2*
O=C(c1ccc2nc(Cc3cccc(Cl)c3)oc2c1)N1CCOCC1 | -40.6 | 97.0 | 3.6 | 0.8
COC(=O)c1cc(C(=O)N2CCN(c3cccc(C)c3C)CC2)cc([N+](=O)[O-])c1 | 17.9 | 101.0 | 102.5* | -8.1
O=C(COC(=O)Cc1ccc(S(=O)(=O)N2CCOCC2)s1)NCc1ccc(Cl)cc1 | 4.9 | 100.0 | 56.3* | -12.9
CC1(C)Cc2c(cnn2-c2ccccc2)-c2c1c1ccccc1n2CC(O)CCl (stereo not drawn) | -11.6 | 97.0 | 3.3 | -15.4
CC(=O)Nc1cc2c3ccccc3ccc2c2ccccc12 | / | 74.0* | / | /
CCN(Cc1ccc(NC(C)=O)cc1)CC1CCCN(CCc2cccc(F)c2)C1 (stereo not drawn) | 1.2 | 100.0 | -6.5 | 6.7
COC(=O)C1=C(N)Oc2cc(C)[nH]c(=O)c2C1c1ccncc1 (stereo not drawn) | 0.5 | 94.0 | 15.2 | -84.8
COC(=O)[C@]1(Cc2ccccc2)N[C@H](CN(C)S(=O)(=O)c2ccc(C)cc2)[C@@H]2C(=O)N(Cc3ccccc3)C(=O)[C@@H]21 | 6.1 | 96.0 | / | -5.5
NNC(=S)Nc1cccc(-c2n[nH]c(=S)o2)c1 | 0.8 | 96.0 | 3.5 | 13.5
CCN=C1S/C(=C/c2ccc(-c3ccc(Cl)cc3C(=O)O)o2)C(=O)N1CC | 0.7 | 71.0* | 16.3 | -2.5
SMILES | GASC-1 inh | ABCB6 inh 2 | PolyA inhibitor | VLA-4 inh
Cc1ccc([N+](=O)[O-])cc1/C=N/Nc1nnnn1-c1ccccc1 | 5.4 | 96.0 | -4.2 | 2.4
CCCCCN(C(=O)CCC(=O)OCC(=O)c1cccc(OC)c1)c1c(N)n(CCCC)c(=O)[nH]c1=O | 58.7* | 96.0 | -10.2 | -0.4
Cn1nc(C(=O)N2CCCc3ccccc32)c2ccccc2c1=O | -1.1 | 96.0 | 18.7 | -16.3
C[C@H](NC(=O)c1nc[nH]c1C(=O)OCc1ccccc1)c1ccccc1 | -10.3 | 98.0 | / | 1.8
O=C(Oc1cccc(NC(=O)c2ccco2)c1)c1cccc(S(=O)(=O)N2CCCC2)c1 | 51.7* | 94.0 | -3.8 | 31.5
CCNC(=O)C/C(C)=N/NC(=O)C1CCCCC1 | -15.3 | 49.0* | 17.4 | -4.6
